From PubChem BioAssay (NCATS)
Results filed as inconclusive are left out. Activity calls are given as the source filed them. Calls come from the whole dose curve; as a rule, active = well fitted inhibition curve with a large enough effect in the repeat runs; inconclusive = weak or mixed curves; inactive = no such curve, though single readings can be large or run the other way.
Potency is the fitted concentration of half-maximal effect.

These compounds were tested against Cytochrome P450 2C9 (Homo sapiens) (UniProt P11712) (assay: Cytochrome P450 family 2 subfamily C member 9 (CYP2C9) small molecule antagonists: luciferase biochemical (cell-free) qHTS assay (AID 1645842; note: nearly all actives have a fitted effect of over 55% in size)). Conditions: P450-Glo CYP2C9 enzyme assay, luciferin luminescence; series mostly up to 57.4 µM.
Cytochrome P450 2C9 (Homo sapiens), sequence (P11712 whole entry, looked up): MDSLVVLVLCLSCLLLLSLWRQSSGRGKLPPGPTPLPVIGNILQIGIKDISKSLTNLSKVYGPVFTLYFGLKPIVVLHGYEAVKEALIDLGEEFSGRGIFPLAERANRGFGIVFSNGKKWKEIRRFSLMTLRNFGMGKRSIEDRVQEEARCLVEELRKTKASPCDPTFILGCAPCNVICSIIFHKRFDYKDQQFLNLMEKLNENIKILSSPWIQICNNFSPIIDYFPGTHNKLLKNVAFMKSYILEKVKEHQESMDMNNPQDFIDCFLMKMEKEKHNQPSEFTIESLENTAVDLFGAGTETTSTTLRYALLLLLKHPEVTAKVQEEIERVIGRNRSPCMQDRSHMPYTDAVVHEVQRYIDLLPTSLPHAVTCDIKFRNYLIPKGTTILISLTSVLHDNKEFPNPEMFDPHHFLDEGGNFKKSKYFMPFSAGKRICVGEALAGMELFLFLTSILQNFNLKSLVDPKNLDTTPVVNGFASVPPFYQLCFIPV
Protocol: National Center for Advancing Translational Sciences [NCATS] Assay Overview: Cytochrome P450 (CYP) enzymes are membrane-bound hemeproteins that play a key role in metabolism of drugs and xenobiotics. Assaying the effect of chemicals on CYP isozymes is useful to minimize the adverse drug reactions and toxicities in drug development process. Chemical compounds were tested for their effect on CYP enzyme activities by using P450-Glo (TM) screening systems (Promega Corporation, Madison, WI). These systems provide a luminescent method containing proluciferin substrates and are converted to luciferin products by CYP isozymes. The luciferin products formed are detected with a luciferin detection reagent, and the amount of light produced is proportional to CYP activity. P450-Glo (TM) CYP2C9 screening system (Catalog. No. V9790) was used to detect the compounds that interfere in CYP2C9 activity.
Assay Protocol Summary: Two ul of enzyme-substrate mix supplemented with 0.4% Bovine Serum Albumin was dispensed into medium binding white/solid 1536-well plates (Greiner Bio-One North America Inc., Monroe, NC) using a Flying Reagent Dispenser (FRD, Aurora Discovery, San Diego, CA). […] The assay plates were incubated at room temperature for 10 min. Then 2 ul of NADPH regeneration solution was added to each well of the assay plates using an FRD and incubated at 37C for 1 h. The reaction was stopped by adding 4 ul of detection reagent using an FRD and after 20 min incubation at room temperature, the luminescence signal was measured using a ViewLux plate reader (Perkin Elmer, Shelton, CT). Data were expressed as relative luminescence units.
For `C[C@H]1COC2=C1C(=O)C(=O)c1c2ccc2c1CCCC2(C)C`, the Potency was 19 µM (active).
`O=C(Nc1cccc2c(=O)cc(-c3nn[nH]n3)oc12)c1ccc(OCCCCc2ccccc2)cc1` was tested, and the Potency was 7.76 µM (active).
For `c1cc(OCCN2CCCCC2)cc(-c2n[nH]c3ccc(-c4ncn[nH]4)cc23)c1`, the Potency was “inactive”.
For `CC(C)(O)CC(=O)NCCn1ccc2ncnc(Nc3ccc(Oc4cccc(C(F)(F)F)c4)c(Cl)c3)c21`, the Potency was 5.35 µM (active).
`O=C(Nc1ccc(OC(F)(F)F)cc1)c1sccc1NCc1ccnc2ccccc12` was tested, and the Potency was 7.56 µM (active).
With `NS(=O)(=O)c1cc(Cl)c(Cl)c(S(N)(=O)=O)c1` the Potency was “inactive”.
With `C[C@@H](N)c1ccc(C(=O)Nc2ccnc3[nH]ccc23)cc1` the Potency was “inactive”.
With `Cc1csc(-c2nnc(Nc3ccc(Oc4ncccc4-c4ccnc(N)n4)cc3)c3ccccc23)c1` the Potency was 12 µM (active).
In the case of `Clc1ccc(COC(Cn2ccnc2)c2ccc(Cl)cc2Cl)c(Cl)c1` (stereo not given), the Potency is reported as 0.19 µM (active).
For `Cc1nc(C(=O)NCC(=O)O)c(O)c2ccc(Oc3ccccc3)cc12`, the Potency was “inactive”.
In the case of `CN(C)c1ccc(-c2nc3ncc(Cl)c(N4CCN(CC(=O)Nc5nccs5)CC4)c3[nH]2)cc1`, the Potency is reported as 0.536 µM (active).
For `CCc1cccc(CC)c1NC(=O)N1Cc2[nH]nc(NC(=O)c3ccc(N4CCN(C)CC4)cc3)c2C1`, the Potency was “inactive”.
With `C[C@H](c1ccc(F)cc1CCCC(=O)O)N(c1cc(F)ccc1F)S(=O)(=O)c1ccc(Cl)cc1` the Potency was 8.49 µM (active).
For `Cn1cnc(-c2cc3nccc(Oc4ccc(NC(=S)NC(=O)Cc5ccccc5)cc4F)c3s2)c1`, the Potency was 1.9 µM (active).
In the case of `CC(C)CN(C[C@@H](O)[C@H](Cc1ccccc1)NC(=O)O[C@H]1CO[C@H]2OCC[C@H]21)S(=O)(=O)c1ccc(N)cc1`, the Potency is reported as 7.56 µM (active).
With `CCCCn1c(=O)n(Cc2ccccc2F)c(=O)c2[nH]c(Cc3ccc(NC(C)=O)cc3)nc21` the Potency was 6.01 µM (active).
For `CC[C@H](C)C(=O)O[C@H]1C[C@H](O)C=C2C=C[C@H](C)[C@H](CC[C@@H](O)C[C@@H](O)CC(=O)O)[C@H]21`, the Potency was “inactive”.
`CN(C)c1nc(Cc2ccc(NC(=O)c3ccc(C(F)(F)F)cc3)cc2)nc(N(C)C)c1CC(=O)O` was tested, and the Potency was “inactive”.
In the case of `CN1CCN(c2cccc(Nc3nc4c(-c5ccc(S(C)(=O)=O)cc5)cccn4n3)c2)CC1`, the Potency is reported as 12 µM (active).
For `COc1nccc(-c2c(-c3ccc(F)cc3)ncn2C2CCC(O)CC2)n1` (stereo not given), the Potency was “inactive”.
`CCCCC[C@H](O)C=C[C@H]1[C@H](O)CC(=O)[C@H]1CC=CCCCC(=O)O` was tested, and the Potency was “inactive”.
`Clc1ccc(C2(c3ccc(-c4cn[nH]c4)cc3)CCNCC2)cc1` was tested, and the Potency was 1.2 µM (active).
In the case of `COc1cc(Nc2nc3ccccc3nc2NS(=O)(=O)c2ccc(NC(=O)c3ccc(C)c(OC)c3)cc2)cc(OC)c1`, the Potency is reported as 7.56 µM (active).
For `CCn1c(-c2nonc2N)nc2cncc(CNC3CCNCC3)c21`, the Potency was “inactive”.
With `CCC(=O)N1CCN(c2ccc(-n3c(=O)ccc4cnc5ccc(-c6cnc7ccccc7c6)cc5c43)cc2C(F)(F)F)CC1` the Potency was 10.7 µM (active).
With `CN(C)CCOc1cc(-c2cn[nH]c2)ccc1NC(=O)C1COc2ccccc2O1` (stereo not given) the Potency was 0.674 µM (active).
With `Cn1c(=O)c(-c2c(Cl)cccc2Cl)cc2cnc(Nc3cccc(C(=O)O)c3)nc21` the Potency was “inactive”.
For `O=S(=O)(O)c1ccc2cc(N=Nc3cc(S(=O)(=O)O)c4cccnc4c3O)ccc2c1`, the Potency was “inactive”.
In the case of `COc1cc2nccc(Oc3ccc(NC(=O)Nc4cc(C)on4)c(Cl)c3)c2cc1OC`, the Potency is reported as 19 µM (active).
`N#CC(c1ccc(Cl)cc1)c1c(Cl)cc(-n2ncc(=O)[nH]c2=O)cc1Cl` (stereo not given) was tested, and the Potency was 19 µM (active).
For `Cc1ccccc1C(C(=O)NC1CCCCC1)N(C(=O)CNc1ccc(C#N)cc1)c1cccc(F)c1` (stereo not given), the Potency was 1.34 µM (active).
`NS(=O)(=O)c1ccc(Nc2nc(OCC3CCCCC3)c3[nH]cnc3n2)cc1` was tested, and the Potency was 26.8 µM (active).
With `CC(C)CNc1ccnc(NCc2csc(-c3ccccc3)n2)n1` the Potency was 10.7 µM (active).
With `O=C(CO)N1CCC(c2[nH]nc(-c3ccc(Cl)cc3)c2-c2ccncn2)CC1` the Potency was 6.74 µM (active).
With `Cc1cnc(CNC(=O)c2c(=O)c3ccc(N4CCCN(C)CC4)nc3n3c2sc2ccccc23)cn1` the Potency was “inactive”.
For `Cc1ccc(NC(=O)c2cccc(N(C)C)c2)cc1NC(=O)c1ccc(O)cc1`, the Potency was 7.56 µM (active).
In the case of `COc1ccc(-c2cc3nccn3c(Nc3ncccc3C(N)=O)n2)cc1OC`, the Potency is reported as 5.35 µM (active).
With `O=C(CCCN1CCN(c2ccc(F)cc2)CC1)NC1c2ccccc2CSc2ccccc21` (stereo not given) the Potency was 8.71 µM (active).
For `CSc1cccc(Nc2ncc3cc(-c4c(Cl)cccc4Cl)c(=O)n(C)c3n2)c1`, the Potency was 4.25 µM (active).
With `Cc1ccccc1C(=O)c1ccc(Nc2ccc(Br)cc2N)cc1Cl` the Potency was 10.7 µM (active).
